# Reference: PubChem BioAssay (NCI)
# Where “and” joins values, the source holds several entries; their conditions need not be identical. Equal entries are not always repeated. The panel holds about 83,000 compounds, 20% with a hit somewhere; the sample as a whole holds those more often.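 Single-dose data. Exposure time 48 hours. Values below 10 considered active.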 Calls of active or inactive are those of the source.
# System: MDA-MB-435 melanoma
# Assay: NCI-60 one-dose screen, 48 h (100 = growth as untreated, 0 = no growth, -100 = all killed)
# Settings: 10 µM unless noted
row,SMILES,growth
1,CN(C)c1nc(NCCNS(=O)(=O)c2ccc(C(=O)/C=C/c3ccccc3)cc2)nc(N2CCOCC2)n1,83.3% (inactive)
2,N#CC1=C(c2cccs2)Nc2c(c(-c3ccccc3)nn2-c2ccccc2)C12C(=O)Nc1ccc(Cl)cc12 (configuration not stated),41.2% (inactive)
3,C#CCN(C)CCCOc1ccc(N(C)C(=O)c2cc(C(C)C)c(O)cc2O)cc1Cl,4.66% (active)
4,COc1ccc2c(c1)C(=O)N(C)C2C1c2c(cc3c(c2OC)OCO3)CCN1C (configuration not stated),-21.1% (active)
5,Cc1ccc(N=Nc2c(N)nn3c(-c4cc5cc(Br)ccc5oc4=O)ccnc23)cc1,113% (inactive)
6,O=C(CSc1nnc(-c2ccc(-c3nc4ccc(Cl)cc4[nH]3)cc2)o1)Nc1ccccc1,17.5% (inactive)
7,COc1ccc2ccccc2c1/C=C1\SC(=Nc2ccc(O)cc2)NC1=O,10.9% (inactive)
8,Cc1ccc(N=Nc2c(N)nn3c(-c4cc5ccccc5oc4=O)ccnc23)cc1,55.9% (inactive)
9,COc1ccc2nc(NC(=O)c3ccc(N(C)C)cc3)sc2c1,79.8% (inactive)
10,CC1=C(C)C(=O)C(N2CCSCC2)=CC1=O,112% (inactive)
11,O=C(CSc1nnc(-c2ccc(-c3nc4ccccc4[nH]3)cc2)o1)Nc1ccc(Cl)cc1,18.4% (inactive)
12,CC[C@]12C=CCN3CC[C@]4(C(=C(C(=O)OC)C1)Nc1cc(OC)c([C@@H]5[C@H]6O[C@H]6[C@@]6(CC)CC(C(=O)OC)=C7Nc8cc(OC)ccc8[C@@]78CCN5[C@@H]68)cc14)[C@@H]32,57.6% (inactive)
13,CC(=O)c1ccc2c(N)c(C(=O)Nc3ccc(C(F)(F)F)cc3)sc2n1,48.1% (inactive)
14,COc1ccc2c(c1)N=c1c-2cc2c(O)[nH]c(=S)n2c1=O,2.49% (active)
15,CN1CCN(CCS(=O)(=O)Nc2cc(-c3ccc4ncnc(Nc5ccc(F)c(Cl)c5)c4c3)cnc2Cl)CC1,0.425% (active)
16,C[C@@H](Nc1c(C#N)cnc2ccc(-c3cnc4[nH]ncc4c3)cc12)c1ccccc1,22.4% (inactive)
17,CN1CCc2c(sc3ncnc(N/N=C/c4cccc(Cl)c4Cl)c23)C1,39.3% (inactive)
18,COc1ccc(C2=NN(C(=O)[C@H]3[C@@H](c4ccco4)c4sc(=O)[nH]c4S[C@@H]3C)C(c3ccc4ccccc4c3)C2)cc1 (some centres not stated),41.8% (inactive)
19,N#Cc1c(-c2ccc(F)cc2)nc(SCc2ccc(F)cc2)nc1N1CCNCC1,-84.7% (active)
20,O=C(CSc1nnc(-c2ccc(-c3nc4ccccc4[nH]3)cc2)o1)Nc1ccc(Br)cc1,18.3% (inactive)
21,CN(C)CCCNC(=S)Nc1ccc(/C=C/c2ccc(Cl)cc2)cc1,-90.6% (active)
22,N/C(=N\c1nc2ccccc2s1)NC(=O)Nc1ccccc1F,-18.1% (active)
23,CN1C(=O)/C(=C\C(=O)c2cc3ccccc3oc2=O)c2ccccc21,85.4% (inactive)
24,COc1ccc(-n2c(NC(=O)N3CCN(C)CC3)c(C#N)c3ccccc32)cc1,71.7% (inactive)

# System: SW-620 colon
# Assay: as above
# Settings: 10 µM unless noted
row,SMILES,growth
1,S=C(Nc1ccc(OCc2nc3ccc(Cl)cc3[nH]2)cc1)NC1CCCCC1,-7.01% (active)
2,CC(C)(C)C(=O)c1c2c(c3ccc4c5ccccc5ccc4n13)C(=O)c1ccccc1C2=O,102% (inactive)
3,COc1ccc(-c2cc(C)nc3[nH]c(=O)sc23)cc1,98.1% (inactive)
4,O=C(Nc1nc2ccccc2s1)Nc1ccccc1Cl,96.8% (inactive)
5,COC(=O)c1cc(C(=O)C(C)(C)C)n2c3ccccc3c3ccccc3c12,101% (inactive)
6,CC(=O)Nc1cccc(-n2c(COc3ccc(I)cc3)nc3ccccc32)c1,96.6% (inactive) and 108% (inactive)
7,COc1ccc(N=Nc2c(N)nn3c(-c4cc5ccccc5oc4=O)ccnc23)cc1,31.3% (inactive)
8,O=C(Nc1ccc(S(=O)(=O)N2CCCCC2)cc1)C(Cl)Cl,109% (inactive)
9,CC(C)(C)OC(=O)N1C/C(=C\c2ccc(F)cc2)C(=O)/C(=C/c2ccc(F)cc2)C1,-67.7% (active)
10,O=C(COc1ccc(/C=C2/C(=O)Nc3ccc(Cl)cc32)cc1)Nc1ccc(Br)cc1,2.56% (active)
11,O=C(Cn1c(-c2ccccc2)nc2ccccc21)N=Nc1c(O)[nH]c2ccc(Br)cc12,11.9% (inactive)
12,COc1cccc(-c2ccc(/C=N/NC(=O)c3[nH]c4ccc(Br)cc4c3-c3ccccc3)s2)c1,20.4% (inactive)
13,O=C(c1ccc(Cl)cc1)C1[C@H](c2ccccc2Cl)[C@@H](c2ccccc2)NC12C(=O)Nc1ccc(Cl)cc12 (some centres not stated),-61.5% (active)
14,COc1ccc(-c2cc(-c3ccccc3)c(C#N)c(=O)[nH]2)cc1S(N)(=O)=O,102% (inactive)
15,CN(C)c1nc(NCCNS(=O)(=O)c2ccc(C(=O)/C=C/c3ccccc3)cc2)nc(N2CCOCC2)n1,-11.3% (active)
16,N#CC1=C(c2cccs2)Nc2c(c(-c3ccccc3)nn2-c2ccccc2)C12C(=O)Nc1ccc(Cl)cc12 (configuration not stated),21.3% (inactive)
17,C#CCN(C)CCCOc1ccc(N(C)C(=O)c2cc(C(C)C)c(O)cc2O)cc1Cl,12.2% (inactive)
18,COc1ccc2c(c1)C(=O)N(C)C2C1c2c(cc3c(c2OC)OCO3)CCN1C (configuration not stated),23.9% (inactive)
19,Cc1ccc(N=Nc2c(N)nn3c(-c4cc5cc(Br)ccc5oc4=O)ccnc23)cc1,107% (inactive)

row,SMILES,growth
1,O=C(CSc1nnc(-c2ccc(-c3nc4ccc(Cl)cc4[nH]3)cc2)o1)Nc1ccccc1,0.173% (active)
2,COc1ccc2ccccc2c1/C=C1\SC(=Nc2ccc(O)cc2)NC1=O,35.4% (inactive)
3,Cc1ccc(N=Nc2c(N)nn3c(-c4cc5ccccc5oc4=O)ccnc23)cc1,30.7% (inactive)
4,COc1ccc2nc(NC(=O)c3ccc(N(C)C)cc3)sc2c1,91.8% (inactive)
5,CC1=C(C)C(=O)C(N2CCSCC2)=CC1=O,97.3% (inactive)
6,O=C(CSc1nnc(-c2ccc(-c3nc4ccccc4[nH]3)cc2)o1)Nc1ccc(Cl)cc1,-50.5% (active)
7,CC[C@]12C=CCN3CC[C@]4(C(=C(C(=O)OC)C1)Nc1cc(OC)c([C@@H]5[C@H]6O[C@H]6[C@@]6(CC)CC(C(=O)OC)=C7Nc8cc(OC)ccc8[C@@]78CCN5[C@@H]68)cc14)[C@@H]32,50.4% (inactive)
8,CC(=O)c1ccc2c(N)c(C(=O)Nc3ccc(C(F)(F)F)cc3)sc2n1,80.1% (inactive)
9,COc1ccc2c(c1)N=c1c-2cc2c(O)[nH]c(=S)n2c1=O,47.4% (inactive)
10,CN1CCN(CCS(=O)(=O)Nc2cc(-c3ccc4ncnc(Nc5ccc(F)c(Cl)c5)c4c3)cnc2Cl)CC1,36.2% (inactive)
11,C[C@@H](Nc1c(C#N)cnc2ccc(-c3cnc4[nH]ncc4c3)cc12)c1ccccc1,40.2% (inactive)
12,CN1CCc2c(sc3ncnc(N/N=C/c4cccc(Cl)c4Cl)c23)C1,-36.9% (active)
13,COc1ccc(C2=NN(C(=O)[C@H]3[C@@H](c4ccco4)c4sc(=O)[nH]c4S[C@@H]3C)C(c3ccc4ccccc4c3)C2)cc1 (some centres not stated),24.9% (inactive)
14,N#Cc1c(-c2ccc(F)cc2)nc(SCc2ccc(F)cc2)nc1N1CCNCC1,-83.7% (active)
15,O=C(CSc1nnc(-c2ccc(-c3nc4ccccc4[nH]3)cc2)o1)Nc1ccc(Br)cc1,-47% (active)
16,CN(C)CCCNC(=S)Nc1ccc(/C=C/c2ccc(Cl)cc2)cc1,-41.7% (active)
17,N/C(=N\c1nc2ccccc2s1)NC(=O)Nc1ccccc1F,43% (inactive)
18,CN1C(=O)/C(=C\C(=O)c2cc3ccccc3oc2=O)c2ccccc21,27.1% (inactive)
19,COc1ccc(-n2c(NC(=O)N3CCN(C)CC3)c(C#N)c3ccccc32)cc1,69.2% (inactive)
